According to PubChem BioAssay:
The source made the active and inactive calls.

Key:
[1] = compounds binding Alexa647 anti-His antibody – biochemical, small-molecule microarray, 635 nm fluorescence, artefact control for SMM control protein annotation, primary screen (AID 1128); details: higher = more signal;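 further: score merges feature fluorescence with signal-to-noise for each printed compound spot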
[2] = test system: Human papillomavirus type 1a E7 protein (residues 1-88); assay: HPV1a E7 small-molecule binders, primary screen, biochemical, small-molecule microarray, residues 1-88, 635 nm (AID 1129); details: small-molecule microarray binding, fluorescence 635 nm; higher = more signal
[3] = molecular target: Focal adhesion kinase 1 (Homo sapiens) (UniProt Q05397); assay: PTK2 protein binding on printed compound slides – biochemical, small-molecule microarray, 635/667 nm fluorescence, BSA, DTT, primary screen (AID 1130); details: 635 nm fluorescence, higher = more signal;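 further: composite of spot emission at 667 nm and signal to noise over triplicate slides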
Sequence of Focal adhesion kinase 1 (Homo sapiens) (Q05397 whole entry, looked up): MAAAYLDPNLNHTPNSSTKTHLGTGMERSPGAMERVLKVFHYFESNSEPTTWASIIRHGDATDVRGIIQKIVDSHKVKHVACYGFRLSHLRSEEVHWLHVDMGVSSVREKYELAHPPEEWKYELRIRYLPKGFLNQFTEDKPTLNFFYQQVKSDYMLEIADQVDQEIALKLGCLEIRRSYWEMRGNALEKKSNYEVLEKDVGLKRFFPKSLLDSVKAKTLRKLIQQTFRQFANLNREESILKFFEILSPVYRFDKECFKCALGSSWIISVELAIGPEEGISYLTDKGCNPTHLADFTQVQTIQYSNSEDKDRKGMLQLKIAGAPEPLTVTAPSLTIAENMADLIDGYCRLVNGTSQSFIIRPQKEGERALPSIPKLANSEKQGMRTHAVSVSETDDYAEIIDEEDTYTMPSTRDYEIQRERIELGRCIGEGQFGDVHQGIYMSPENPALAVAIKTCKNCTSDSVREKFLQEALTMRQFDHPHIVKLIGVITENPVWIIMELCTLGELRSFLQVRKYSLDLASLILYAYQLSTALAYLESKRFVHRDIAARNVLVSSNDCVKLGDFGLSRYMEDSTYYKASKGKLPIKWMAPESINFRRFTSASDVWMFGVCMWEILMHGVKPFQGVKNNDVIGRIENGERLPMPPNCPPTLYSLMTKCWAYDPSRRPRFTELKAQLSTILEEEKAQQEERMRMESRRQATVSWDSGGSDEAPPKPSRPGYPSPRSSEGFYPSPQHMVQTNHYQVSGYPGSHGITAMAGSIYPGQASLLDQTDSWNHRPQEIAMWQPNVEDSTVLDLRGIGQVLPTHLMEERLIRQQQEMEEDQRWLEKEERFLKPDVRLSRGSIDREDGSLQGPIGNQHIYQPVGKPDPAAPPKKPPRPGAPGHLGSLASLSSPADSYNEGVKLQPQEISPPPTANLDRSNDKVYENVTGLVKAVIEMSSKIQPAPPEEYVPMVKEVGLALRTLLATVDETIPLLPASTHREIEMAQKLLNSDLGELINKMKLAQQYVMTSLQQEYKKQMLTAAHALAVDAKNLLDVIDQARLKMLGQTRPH

[4] = test system: Fibrinogen (Alexa647-labelled); assay: Alexa647-fibrinogen binding to printed small molecules – biochemical, small-molecule microarray, 635/667 nm fluorescence, artefact control for SMM control-protein annotation, profiling panel (AID 1131); details: fibrinogen-A647 binding fluorescence, higher = more signal;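 further: z-score merges 667 nm fluorescence with per-spot signal-to-noise over triplicate slides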
[5] = molecular target: Follistatin (Homo sapiens) (UniProt P19883); assay: FST protein binding to printed compounds – biochemical, small-molecule microarray, 635/667 nm fluorescence, primary screen (AID 1132); details: 635 nm fluorescence, higher = more signal
Sequence of Follistatin (Homo sapiens) (P19883 whole entry, looked up): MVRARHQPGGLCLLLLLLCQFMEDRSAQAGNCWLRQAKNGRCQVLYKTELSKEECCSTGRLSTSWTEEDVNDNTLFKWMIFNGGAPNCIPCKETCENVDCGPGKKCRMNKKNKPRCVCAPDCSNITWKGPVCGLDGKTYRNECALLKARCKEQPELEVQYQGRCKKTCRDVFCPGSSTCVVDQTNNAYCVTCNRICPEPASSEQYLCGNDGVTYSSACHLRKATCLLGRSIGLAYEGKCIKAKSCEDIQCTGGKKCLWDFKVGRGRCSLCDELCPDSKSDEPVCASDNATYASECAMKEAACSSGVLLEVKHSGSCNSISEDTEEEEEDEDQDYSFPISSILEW

[6] = molecular target: Fibroblast growth factor 2 (Homo sapiens) (UniProt P09038); assay: basic fibroblast growth factor binding to printed compounds – biochemical, small-molecule microarray, 635/667 nm fluorescence, primary screen (AID 1133); details: FGF2, fluorescence 635/667, higher = more signal
Sequence of Fibroblast growth factor 2 (Homo sapiens) (P09038 whole entry, looked up): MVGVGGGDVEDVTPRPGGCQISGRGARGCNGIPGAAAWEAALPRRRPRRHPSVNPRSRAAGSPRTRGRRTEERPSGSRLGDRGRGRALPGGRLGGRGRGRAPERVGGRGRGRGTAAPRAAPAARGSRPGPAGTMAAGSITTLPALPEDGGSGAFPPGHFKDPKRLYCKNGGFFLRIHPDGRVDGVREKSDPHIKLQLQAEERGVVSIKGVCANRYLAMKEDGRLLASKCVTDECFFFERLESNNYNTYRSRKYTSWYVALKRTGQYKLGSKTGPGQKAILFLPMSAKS

[7] = JC-1 mitochondrial potential readout, lung cancer cells – cell-based, A549, JC-1 fluorescence, basal, 24 h, 100 nL, profiling panel (AID 1138); details: higher = more signal;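 further: A549 lung adenocarcinoma cells under basal conditions with no added stimulus; test concentration not given here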
Lefty1 = Lefty1 protein binding to printed compounds – biochemical, small-molecule microarray, 635/667 nm fluorescence, primary screen (AID 1139); details: fluorescence 635/667, higher = more signal
[8] = test system: wheat germ agglutinin (Triticum aestivum), Alexa647-labelled; assay: Alexa647-WGA lectin binding to printed small molecules – biochemical, small-molecule microarray, 635/667 nm fluorescence, artefact control for SMM control-protein annotation, profiling panel (AID 1140); details: WGA-A647 binding, 635 nm fluorescence, higher = more signal;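 further: score merges 667 nm feature emission with signal to noise over triplicate slides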
[9] = molecular target: Luciferin 4-monooxygenase (Photinus pyralis) (UniProt P08659); assay: inhibition of purified Photinus pyralis luciferase – biochemical, luminescence, purified enzyme, 2006 set, primary screen (AID 1141); details: purified firefly luciferase, SteadyGlo luminescence, 30 min; higher = more signal, called active from +8 up or from −8 down;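 further: cell-free assay with purified firefly luciferase at 100 ng per well in PBS; test concentration not given here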
Sequence of Luciferin 4-monooxygenase (Photinus pyralis) (P08659 whole entry, looked up): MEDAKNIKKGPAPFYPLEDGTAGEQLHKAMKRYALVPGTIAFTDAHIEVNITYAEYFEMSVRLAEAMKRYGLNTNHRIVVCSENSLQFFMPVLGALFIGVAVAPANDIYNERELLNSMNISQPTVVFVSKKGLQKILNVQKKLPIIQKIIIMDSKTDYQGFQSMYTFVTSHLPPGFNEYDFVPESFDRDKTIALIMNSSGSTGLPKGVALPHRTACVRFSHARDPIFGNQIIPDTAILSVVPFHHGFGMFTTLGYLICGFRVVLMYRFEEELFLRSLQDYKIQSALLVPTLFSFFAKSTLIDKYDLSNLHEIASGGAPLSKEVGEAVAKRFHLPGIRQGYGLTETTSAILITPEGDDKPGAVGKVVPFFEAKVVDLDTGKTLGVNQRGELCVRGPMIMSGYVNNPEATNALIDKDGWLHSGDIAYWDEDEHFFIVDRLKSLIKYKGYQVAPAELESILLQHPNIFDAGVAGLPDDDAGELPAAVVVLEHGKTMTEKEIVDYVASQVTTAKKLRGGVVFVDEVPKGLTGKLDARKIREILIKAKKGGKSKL

| SMILES | composite z-score [1] | composite z-score [2] | composite z-score [3] | composite z-score [4] | composite z-score [5] | composite z-score [6] | z-score [7] | composite z-score (Lefty1) | composite z-score [8] | z-score [9] |
| --- | --- | --- | --- | --- | --- | --- | --- | --- | --- | --- |
| CO[C@H]1COC(=O)CC=C[C@H](C)[C@@H](OC)COC(=O)[C@H](Cc2ccccc2)NC(=O)CC=C[C@@H]1C | -1.1 | -2.59 | 0.264 | -1.23 | 1.42 | 1.34 | 1.39 | 1.59 | -0.324 | -1.06 (inactive) |
| CC[C@H]1C2=C3C(CC[C@H]4C(OC)OC[C@](C)([C@@H]34)N(C(=O)OC(C)(C)C)C2)C(CO)C1CO (stereo not given in full) | 2.26 | 1.18 | 1.47 | 0.43 | 0.579 | -0.468 | 1.16 | -0.181 | 1.06 | 0.16 (inactive) |
| O=C1C[C@@](C(=O)NCCN2CCOCC2)(c2ccc([N+](=O)[O-])cc2)[C@@H](c2ccc(CO)cc2)N1C1CCCCC1 | 0.926 | 0.666 | -0.442 | 0.63 | 1.16 | 1.22 | 1.11 | 0.0031 | 0.43 | -0.83 (inactive) |
| COCC(=C=CC[C@H](O)c1ccc(OCCO)cc1)C[C@H](O)c1ccccn1 | -0.0301 | 0.401 | -0.389 | -0.263 | 0.193 | 0.0116 | 1.92 | 0.233 | -0.32 | -2.45 (inactive) |
| CC[C@@H]1C=C(C(=O)O)[C@H](c2ccccc2)N1S(=O)(=O)c1ccc([N+](=O)[O-])cc1 | 1.34 | 1.24 | 0.783 | -0.368 | 0.221 | -0.715 | -0.506 | -0.177 | 1.01 | 0.631 (inactive) |
| CO[C@@H]1COC(=O)[C@H](C)NC(=O)CC=C[C@@H](C)[C@H](OC)COC(=O)[C@H](C)NC(=O)CC=C[C@H]1C | 0.284 | 0.207 | 0.0533 | 0.38 | 0.614 | 0.989 | 1.64 | 0.59 | 0.222 | -1.57 (inactive) |
| CCCNC(=O)[C@@H]1c2ccccc2C(=O)N(Cc2cc(F)cc(C(F)(F)F)c2)[C@H]1c1ccc(CO)cc1 | 2.1 | 1.14 | 0.674 | 0.62 | 1.41 | 0.587 | 1.74 | 1.58 | 0.628 | -0.747 (inactive) |
| C[C@@H]1NC(=O)[C@H](Cc2ccccc2)NC(=O)[C@@]23C(=O)N[C@@H](Cc4ccccc4)C2[C@H](C)[C@@]2(C)O[C@H]2C3/C=C/C/C=C\CNC1=O (stereo not given in full) | 0.0093 | -1.79 | -0.524 | -0.89 | 0.216 | 0.0447 | -0.0521 | 0.256 | -0.906 | -0.0116 (inactive) |
| C=CCNC(=O)[C@H]1[C@@H]2C(=O)O[C@@H](c3ccccc3)[C@@H](c3ccccc3)N2[C@@H](c2ccc(O)cc2)[C@]12C(=O)Nc1ccc(C#CCNC(N)=O)cc12 | -1.09 | -0.572 | 0.199 | -1.04 | 0.094 | -0.415 | -0.171 | -0.886 | -0.52 | -1.25 (inactive) |
| CC(C)(C)OC(=O)CC[C@]1(C(=O)NCCN2CCOCC2)N=C(c2ccc(OCCCO)cc2)O[C@H]1c1ccccc1CN=[N+]=[N-] | 2.63 | 1.17 | 1.17 | 0.75 | -0.651 | -0.962 | 0.22 | -0.697 | 1.31 | -0.736 (inactive) |
| CO[C@H]1COC(=O)[C@H](CCSC)NC(=O)CC=C[C@@H](C)COC(=O)[C@@H](OCc2ccccc2)C=C[C@@H]1C | -0.155 | -0.762 | -0.36 | -1.22 | 1.18 | 1.46 | 0.676 | 1.63 | -1.02 | -1.12 (inactive) |
| CCCCCCc1nc(C2CC2)c(C)c2c1[Si](C(C)C)(C(C)C)OC2 | -0.095 | -1.51 | -0.695 | -0.687 | -0.0256 | -0.0723 | -0.451 | -0.238 | -0.982 | -0.441 (inactive) |
| C=CC[C@]1(C(=O)O)N=C(c2ccc(OCCCO)cc2)O[C@H]1c1ccccc1N=[N+]=[N-] | 0.258 | -0.171 | 0.0806 | -0.17 | -0.0493 | -0.124 | 1.28 | -1.09 | 0.0828 | -12.3 (active) |
| O=C(NCc1ccccc1)[C@@]1(CCS(=O)(=O)c2ccccc2)COC(c2ccc(OCCCO)cc2)=N1 | 3.16 | 1.26 | 0.79 | 0.869 | 0.354 | -0.376 | 0.959 | -0.278 | 1.49 | -1.42 (inactive) |
| C/C(=N\O)C(=O)NCCCCCNC(=O)OCc1ccccc1 | 0.443 | 0.783 | 0.317 | 0.825 | 0.7 | 0.545 | 2.02 | 0.93 | 0.3 | -1.72 (inactive) |
| CCCCCCc1nc(-c2cc(C)c(OC)c(C)c2)cc2c1[Si](C(C)C)(C(C)C)O[C@H]2c1ccccc1 | -0.36 | -0.341 | -0.272 | -0.399 | 0.0128 | -0.683 | -0.705 | -0.0906 | -0.372 | 0.844 (inactive) |
| COc1cc2c(cc1OC)CN(C(=O)[C@@H]1[C@H]3C(=O)O[C@H](c4ccccc4)[C@H](c4ccccc4)N3[C@H](c3ccccc3OCCO)[C@@]13C(=O)Nc1ccccc13)CC2 | 2.5 | 1.22 | 0.702 | 0.833 | 0.666 | 0.465 | 0.447 | 0.0595 | 0.849 | -1.38 (inactive) |
| NC(=O)NCC#Cc1ccc2c(c1)[C@]1(C(=O)N2)[C@H](c2ccccc2OCCO)N2[C@H](c3ccccc3)[C@H](c3ccccc3)OC(=O)[C@H]2[C@@H]1C(=O)N1CCN(c2ncccn2)CC1 | 0.997 | 1.19 | 0.695 | 0.814 | 1.08 | 1.03 | -0.77 | 0.347 | 0.438 | -0.538 (inactive) |
| COc1ccc(-c2cc3c(c(-c4ccccc4)n2)[Si](C(C)C)(C(C)C)O[C@H]3c2ccccc2)cn1 | -0.614 | 0.438 | -0.142 | 0.0413 | 0.758 | 0.343 | 0.136 | 0.506 | -0.0707 | 0.167 (inactive) |
| NC(=O)NCC#Cc1ccc2c(c1)[C@]1(C(=O)N2)[C@H](C(=O)N2CCCCCCC2)[C@H]2C(=O)O[C@H](c3ccccc3)[C@H](c3ccccc3)N2[C@@H]1c1ccccc1OCCO | 1.03 | 1.27 | 2.88 | 0.743 | 1.51 | 0.0779 | 0.209 | 1.32 | 1.59 | -0.984 (inactive) |
| C=CC[C@@]1(C(=O)NCC(O)CO)N=C(c2ccc(OCCCO)cc2)O[C@@H]1c1ccccc1CN=[N+]=[N-] (stereo not given in full) | 1.55 | 0.756 | 0.77 | 0.198 | 0.415 | -0.492 | 1.37 | -0.548 | 0.569 | -0.117 (inactive) |
| COCCOC(=O)N1C(=O)[C@@]2(c3cc(C#CCCO)ccc31)[C@H](C(=O)N1CCCCCCC1)[C@H]1C(=O)O[C@H](c3ccccc3)[C@H](c3ccccc3)N1[C@@H]2c1ccc(O)cc1 | 1.12 | 1.18 | 1.49 | 0.555 | 1.34 | 0.661 | 1.65 | 0.957 | 1.1 | -0.888 (inactive) |
| COc1cc(CO)cc(I)c1O[C@H]1C=C(C(=O)NCCO)C[C@@H](NCCc2c[nH]c3ccccc23)[C@@H]1O | 0.876 | 0.579 | -0.0981 | 0.824 | 0.792 | 0.243 | 0.898 | 0.28 | 1.21 | 0.47 (inactive) |
| CO[C@]12C=C(Br)[C@@H](C[C@@H]1c1ccccc1)[C@@]1(CO1)C2=O | -0.22 | -0.0095 | -0.259 | -0.0226 | 0.931 | 0.6 | 0.704 | 0.41 | -0.297 | -0.876 (inactive) |
| C[C@@H]1NC(=O)CC=C[C@@H](C)[C@@H]2C=C[C@H](O)[C@@H](COC(=O)[C@H](C)NC(=O)CC=C[C@@H](C)[C@@H]3C=C[C@H](O)[C@@H](COC1=O)O3)O2 | -0.689 | -0.453 | 0.365 | -0.917 | 1.29 | 0.859 | -0.0173 | 1.41 | -0.833 | -0.595 (inactive) |
| [N-]=[N+]=NCc1ccccc1C[C@@]1(C(=O)N2CCOCC2)N=C(c2ccc(OCCCO)cc2)O[C@@H]1c1ccccc1N=[N+]=[N-] | 1.8 | 1.22 | 0.662 | 0.9 | 1.12 | 0.267 | 1.4 | -0.123 | 1.37 | -8.34 (active) |
